Experimental data from PubChem BioAssay (NCATS).
Inconclusive results are not listed. Activity calls are given as the source filed them. Unless noted, calls come from the whole dose curve; as a rule, active = well fitted curve in the direction sought with a large enough effect; inconclusive = small, poorly fitted or top-dose-only effect, or another doubt; inactive = no such curve, though single readings can be large; an effect the other way counts as inactive or inconclusive.

Columns and labels:
[1] = tested on: Zika virus NS2B-NS3 protease (linked construct); experiment: Primary screen NINDS Rhodamine qHTS for Zika virus inhibitors (AID 1347160); note: nearly all actives have a fitted effect of over 55% in size; note: potency is the fitted concentration of half-maximal effect
Procedure, shortened: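 Percent inhibition, normalized to uninhibited and enzyme-free controls, is fitted to a 4-parameter Hill equation. Fluorescence change comes from a 15-min cleavage of 1.5 microM bis-peptide Rhodamine110 substrate by 25 nM linked NS2B-NS3 at room temperature.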

[2] = UWB1.289 Cancer Cell Toxicity qHTS against the NCATS CANVASS Library (AID 1347347); note: nearly all actives have a fitted effect of over 60% in size; note: potency is the fitted concentration of half-maximal effect
Procedure, shortened: (§1)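 In this cytotoxicity screen, 1000 cells per well rested 4 hours, then received compound (11 concentrations) for a 72-hour incubation; an ATP-dependent luminescent signal (CellTiter-Glo) was the endpoint.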

[3] = HPAF-II 24hr Apoptosis Induction qHTS against the NCATS CANVASS Library (AID 1347356)
Procedure, shortened: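 HPAF-II cells (500/well) in DMEM + 10% FBS were treated with an 11-point compound series for 24 hours at 37 degrees C. Caspase-3/7 activity was then read by Caspase-Glo DEVD luminescence after 15 min.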

[4] = qHTS for ATAD5 Agonist screened against the NCATS CANVASS Library (AID 1347367);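 note: luciferase reporter driven by ATAD5 which rises upon DNA damage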
Procedure, shortened: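 Step one plated reporter cells and let them acclimate 5hr. Step two pinned compounds with MMS as positive and 0.46% DMSO as negative control. After 16hr incubation, fluorescence viability then luminescence were read.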

[5] = qHTS for activators of dead-cell proteases activity screened against the NCATS CANVASS Library (AID 1347392);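 note: luminescence from protease leaking out of membrane-damaged cells cleaving impermeant substrate; rising signal means more cytotoxicity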
Procedure, shortened: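 HepG2 cells, 2000/well, attached 18 h at 37C, then exposed to compounds (11-point qHTS) for 5 h. Dead-cell protease release read as luminescence from cell-impermeant AAF-aminoluciferin substrate after 15 min at room temperature.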

[6] = OV-SAHO Cancer Cell Toxicity qHTS against the NCATS CANVASS Library (AID 1347348); note: nearly all actives have a fitted effect of over 55% in size; note: potency is the fitted concentration of half-maximal effect
Procedure, shortened: as §1

[7] = qHTS for Antimalaria activity screened against the NCATS CANVASS Library (AID 1347380); note: nearly all actives have a fitted effect of over 40% in size; note: potency is the fitted concentration of half-maximal effect
Procedure, shortened: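 P. falciparum Dd2-infected RBCs (2.5% hematocrit final, 0.3% parasitemia) in Albumax II RPMI were exposed to compounds in an 11-point qHTS series for 72 h at 37C under 5% O2/5% CO2, then lysed with SYBR Green.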

[8] = HPAF-II 18hr Apoptosis Induction qHTS against the NCATS CANVASS Library (AID 1347360)
Procedure, shortened: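 Apoptosis was scored as caspase-3/7 activity in HPAF-II pancreatic cancer cells treated 18 hours with an 11-point concentration series.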

[9] = Redox Reaction Profiling qHTS: Assay Interference Panel against the NCATS CANVASS Library (AID 1347401); note: potency is the fitted concentration of half-maximal effect
Procedure, shortened: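 Compounds in 11-point series incubated with 5 uM resazurin and 200 uM DTT in 50 mM HEPES pH 7.3, 50 mM NaCl. Resorufin fluorescence (Ex 525/Em 598) read before and after 15 min in the dark.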

[10] = molecular target: Glucocorticoid receptor (Homo sapiens) (UniProt P04150); experiment: GR-GFP Redistribution (AID 450;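 active = compounds whose dose series gives a full or clear partial fitted curve of increased nuclear translocation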; note: potency is the fitted concentration of half-maximal effect); conditions: U2OS GR-GFP nuclear translocation, laser cytometry, 2 h
[11] = molecular target: Glucocorticoid receptor (Homo sapiens) (UniProt P04150); experiment: GR-EFC Redistribution (AID 451; calls by dose curve; note: potency is the fitted concentration of half-maximal effect); conditions: CHO-K1 GR-EFC translocation, beta-gal luminescence, 2 h
Procedure, shortened: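 CHO-K1 cells expressing nuclear EA and GR-ED fragments of b-gal; compounds titrated up to 46 uM final, 2 h at 37 C. GR nuclear translocation read as complemented b-gal luminescence after 1 h RT detection.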

[12] = molecular target: Mitogen-activated protein kinase 10 (Mus musculus) (UniProt Q61831); experiment: JNK3 AlphaScreen Assay (AID 530; active = well fitted curve in either direction with a large enough effect, not every such curve was filed as active;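 note: kinase came from lysate of stimulated human HepG2 cells; potency is the fitted concentration of half-maximal effect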)
Procedure, shortened: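 qHTS format: compounds tested as titrations against IL-1beta/TNF-alpha-activated HepG2 lysate JNK3 with biotin-GST-cJun substrate and 10 uM ATP at room temperature. Loss of anti-phospho-cJun AlphaScreen signal indicates inhibition.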

[13] = molecular target: DNA dC->dU-editing enzyme APOBEC-3G (Homo sapiens) (UniProt Q9HC16); experiment: qHTS for inhibitors of Vif-A3G interactions: Validation (AID 588379)
Procedure, shortened: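 HeLa cells stably expressing Vif and A3G-eYFP, 700 cells/well, incubated overnight at 37 deg C, then exposed to compound overnight at 37 deg C. Inhibition of Vif-mediated degradation read as increased yellow fluorescence (Ex 488/Em 500-530) by laser-scanning cytometry.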

[14] = Primary qHTS for small molecule stabilizers of the endoplasmic reticulum resident proteome: Secreted ER Calcium Modulated Protein (SERCaMP) assay (AID 1508630)
Procedure, shortened: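 GLuc-SERCaMP-expressing SH-SY5Y cells, pretreated 16 h with compound, are challenged with thapsigargin to empty ER calcium stores; after 4 h, coelenterazine is added directly to the medium and luminescence is imaged.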

Measured: Potency

Sequence of Glucocorticoid receptor (Homo sapiens) (P04150 whole entry, looked up, the tested form may be a part): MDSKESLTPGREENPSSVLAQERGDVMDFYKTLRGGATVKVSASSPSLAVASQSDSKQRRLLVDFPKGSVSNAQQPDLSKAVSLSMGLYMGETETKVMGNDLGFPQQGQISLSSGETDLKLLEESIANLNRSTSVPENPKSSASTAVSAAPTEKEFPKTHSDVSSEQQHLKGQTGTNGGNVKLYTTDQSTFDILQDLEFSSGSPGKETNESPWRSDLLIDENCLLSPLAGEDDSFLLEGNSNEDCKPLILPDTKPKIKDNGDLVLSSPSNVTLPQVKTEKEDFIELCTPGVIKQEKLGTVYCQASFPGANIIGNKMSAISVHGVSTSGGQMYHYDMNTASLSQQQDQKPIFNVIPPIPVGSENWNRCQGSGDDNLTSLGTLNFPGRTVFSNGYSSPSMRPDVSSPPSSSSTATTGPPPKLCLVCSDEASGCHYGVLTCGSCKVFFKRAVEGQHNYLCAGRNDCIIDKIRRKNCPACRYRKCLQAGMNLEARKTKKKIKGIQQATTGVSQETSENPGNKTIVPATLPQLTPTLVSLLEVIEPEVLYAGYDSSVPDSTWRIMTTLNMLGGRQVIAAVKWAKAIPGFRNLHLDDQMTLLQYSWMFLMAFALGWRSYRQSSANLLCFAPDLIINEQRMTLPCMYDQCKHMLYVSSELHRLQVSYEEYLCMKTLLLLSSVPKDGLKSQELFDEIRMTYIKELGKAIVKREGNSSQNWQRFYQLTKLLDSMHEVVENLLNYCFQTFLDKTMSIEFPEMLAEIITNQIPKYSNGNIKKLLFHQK
Sequence of DNA dC->dU-editing enzyme APOBEC-3G (Homo sapiens) (Q9HC16 whole entry, looked up): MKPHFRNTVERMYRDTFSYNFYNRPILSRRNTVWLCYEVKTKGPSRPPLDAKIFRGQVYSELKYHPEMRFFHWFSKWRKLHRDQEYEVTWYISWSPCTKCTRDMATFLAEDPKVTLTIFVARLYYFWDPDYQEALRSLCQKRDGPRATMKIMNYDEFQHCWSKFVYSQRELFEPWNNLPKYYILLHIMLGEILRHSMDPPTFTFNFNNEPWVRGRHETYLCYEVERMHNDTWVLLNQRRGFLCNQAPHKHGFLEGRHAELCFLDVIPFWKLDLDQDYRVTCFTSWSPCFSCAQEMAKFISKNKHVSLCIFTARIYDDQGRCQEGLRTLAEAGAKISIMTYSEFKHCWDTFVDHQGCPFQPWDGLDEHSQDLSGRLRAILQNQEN

CC1C(=O)C23CCC1C[C@@]21O[C@H]2C(C)(C)C=CC(=O)[C@@]23COC1=O (stereo partly specified)
inactive: [1] | [2] | [3] | [4] | [5]

C/C(=C\[C@H](C)C(=O)CCCC1CC(=O)NC(=O)C1)[C@@H]1OC(=O)/C=C/CC/C=C/C[C@@H](O)[C@@H]1C
active: [1] 17.5 µM | [2] 2.11 µM | [6] 2.98 µM
inactive: [3] | [4]

C[C@@H]1C(=O)[C@]23CC[C@H]1C[C@]21O[C@H]2C(C)(C)C=CC(=O)[C@@]23COC1=O
inactive: [2] | [3] | [4] | [5]
active: [1] 62.1 µM

CNc1ccc(Cl)cc1C(=O)OC[C@]1(C)[C@H]2CC[C@]3(C)[C@@H](C[C@@H](OC)[C@H](C)[C@H]3C3=C(O)C(=O)OC3O)[C@]2(C)CC[C@H]1O (stereo partly specified)
active: [1] 6.21 µM
inactive: [2] | [6] | [4] | [7]

CCC1=C2CCCN3C(=O)O[C@H]([C@H]1OC(C)=O)[C@H]23
inactive: [1] | [2] | [3] | [8] | [4] | [5] | [9]
active: [7] 0.0059 µM

CC(C)(Br)[C@@H](Cl)C[C@H](Br)[C@](C)(Cl)/C=C/Br
inactive: [3] | [8] | [4] | [7] | [5]
active: [1] 34.9 µM | [2] 18.8 µM | [9] 30.4 µM

COC1C(O)C(OC(N)=O)C(Oc2ccc3c(O)c(NC(=O)c4ccc(O)c(CC=C(C)C)c4)c(=O)oc3c2C)OC1(C)C (stereo unspecified)
inactive: [2] | [3] | [4] | [5] | [9]
active: [1] 44 µM

CCCCCC[C@H](CCCCC[C@@H](O)C(N)=O)OC(=O)[C@@H]1CC=CN1C(=O)c1ccccc1O
active: [1] 62.1 µM | [2] 6.66 µM
inactive: [8] | [4] | [5]

Oc1ccc(C2c3c(O)cc(O)cc3[C@@H]3C(c4ccc(O)cc4)c4c(O)cc(O)cc4[C@H]23)cc1 (stereo partly specified)
active: [1] 34.9 µM
inactive: [2] | [3] | [8] | [4]

CN1C(=O)C2C(N=CN2C)N(C)C1=O (stereo unspecified)
inactive: [1] | [2] | [3] | [8] | [4] | [7]

C=C1C(=O)O[C@H]2[C@H]1CC/C(CO)=C\CC[C@@]1(C)O[C@@H]21
active: [2] 7.47 µM | [6] 23.6 µM | [7] 0.0084 µM
inactive: [1] | [3] | [9]

CC(=O)O[C@H]1CC[C@@]2(C)C(CC[C@]3(C)C2CC=C2C4CC(C)(C)CC[C@]4(C)CC[C@]23C)C1(C)C (stereo partly specified)
inactive: [1] | [2] | [4] | [7] | [5]

C=C1C[C@@]23C=CC(=O)[C@@](C)(CCC(=O)Nc4c(O)ccc(C(=O)O)c4O)C2C[C@@H]1CC3 (stereo partly specified)
active: [1] 27.7 µM
inactive: [2] | [3] | [4] | [7] | [9]

C=C1C[C@@]23C=CC(=O)[C@@](C)(CCCC(C)C(=O)O)[C@@H]2C[C@@H]1CC3 (stereo partly specified)
active: [1] 44 µM
inactive: [2] | [6] | [4] | [7] | [5] | [9]

CCCCCCCCC[C@@H]1C[C@@H]2CC[C@H]3[C@@H](C(=O)OCCCCN=C(N)N)[C@@H](C)N=C(N1)N23
inactive: [1] | [3] | [4] | [5] | [9]
active: [2] 10.3 µM | [6] 9.2 µM | [7] 1.64 µM

CC1(C)C=Cc2c(ccc3c2OC[C@@H](c2ccc(O)cc2O)C3)O1
active: [1] 44 µM
inactive: [2] | [6] | [8] | [9]

C=CC(C)(C)c1[nH]c2ccccc2c1C1=C(O)C(=O)C(c2c[nH]c3c(CC=C(C)C)cccc23)=C(O)C1=O
inactive: [10] > 46 µM | [11] > 46 µM | [13] | [14]
active: [12] 6.31 µM

CS/C=C/C(N)=O
inactive: [2] | [6] | [3] | [4] | [7] | [5]

C/C1=C/[C@@H](C)[C@H](O)C/C=C/CC/C=C/C(=O)O[C@@H]1[C@H](C)C(=O)/C=C/CC1CC(=O)NC(=O)C1
inactive: [8] | [4]
active: [1] 44 µM | [6] 8.38 µM | [9] 24.1 µM
